In PubChem BioAssay (NCI):
Compounds without any hit were thinned out: in the full panel of roughly 83,000, 20% have a hit.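 Plates (96-well) were seeded with cells, treated with compound at one concentration, and incubated for 48 hours before percent growth was determined.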 Active and inactive are the calls of the source. How the source made its calls: active means growth percent below 10; inactive means the rest.

Assays:
Assay in all cases: NCI-60 one-dose screen, 48 h (100 = growth as untreated, 0 = no growth, -100 = all killed)
Settings in all cases: 10 µM
SR leukemia = test system: SR leukemia
RPMI-8226 leukemia = test system: RPMI-8226 leukemia
OVCAR-8 ovarian = test system: OVCAR-8 ovarian
OVCAR-5 ovarian = test system: OVCAR-5 ovarian
OVCAR-4 ovarian = test system: OVCAR-4 ovarian
OVCAR-3 ovarian = test system: OVCAR-3 ovarian
HS 578T breast = test system: HS 578T breast
NCI/ADR-RES ovarian = test system: NCI/ADR-RES ovarian
T-47D breast = test system: T-47D breast
BT-549 breast = test system: BT-549 breast
MDA-MB-435 melanoma = test system: MDA-MB-435 melanoma
SW-620 colon = test system: SW-620 colon
MCF7 breast = test system: MCF7 breast
HCT-116 colon = test system: HCT-116 colon
HCC-2998 colon = test system: HCC-2998 colon
KM12 colon = test system: KM12 colon
SK-OV-3 ovarian = test system: SK-OV-3 ovarian
IGROV1 ovarian = test system: IGROV1 ovarian

Measured: growth

Cc1ccc(C)c(COc2cc(NC(=O)c3ccc4c(c3)OCO4)ccc2N(C)S(C)(=O)=O)c1
active: OVCAR-3 ovarian -20.6% | HS 578T breast -32.9% | NCI/ADR-RES ovarian -5.26% | T-47D breast 8.82% | MDA-MB-435 melanoma -15% | HCT-116 colon -34.1% | HCC-2998 colon -41.5% | KM12 colon -10.9%
inactive: SR leukemia 13.2% | RPMI-8226 leukemia 24.9% | OVCAR-8 ovarian 24.9% | OVCAR-5 ovarian 30.7% | OVCAR-4 ovarian 29.7% | BT-549 breast 27.5% | SW-620 colon 28.7% | MCF7 breast 11.1%

COc1cc(-c2nc3ccccc3o2)cc(CN2CCCCC2)c1O
active: MDA-MB-435 melanoma -79.9%
inactive: SR leukemia 31.7% | RPMI-8226 leukemia 45.1% | OVCAR-8 ovarian 71.1% | OVCAR-5 ovarian 110% | SK-OV-3 ovarian 118% | IGROV1 ovarian 82.1% | OVCAR-3 ovarian 59% | HS 578T breast 60.3% | NCI/ADR-RES ovarian 79.7% | T-47D breast 86.6% | BT-549 breast 67.2% | SW-620 colon 64.6% | MCF7 breast 50.8% | HCT-116 colon 57.2% | HCC-2998 colon 97.7% | KM12 colon 44.9%

Nc1ccn(Cc2nnc(CCC(=O)c3nc4ccccc4[nH]3)o2)c(=O)n1
inactive: SR leukemia 14.9% | RPMI-8226 leukemia 73.1% | OVCAR-8 ovarian 88.5% | OVCAR-5 ovarian 98% | SK-OV-3 ovarian 98.7% | IGROV1 ovarian 65.3% | OVCAR-3 ovarian 102% | HS 578T breast 81.3% | NCI/ADR-RES ovarian 86.1% | T-47D breast 71.6% | BT-549 breast 74.5% | MDA-MB-435 melanoma 91.9% | SW-620 colon 83.5% | MCF7 breast 35.7% | HCT-116 colon 63.8% | HCC-2998 colon 79.8%

CN1CCc2c(sc3nc4n(-c5ccc(Cl)cc5)cnn4c(=O)c23)C1
inactive: SR leukemia 120% | OVCAR-8 ovarian 100% | OVCAR-5 ovarian 105% | OVCAR-4 ovarian 111% | SK-OV-3 ovarian 91.4% | IGROV1 ovarian 95.3% | OVCAR-3 ovarian 101% | HS 578T breast 115% | NCI/ADR-RES ovarian 104% | T-47D breast 91.8% | BT-549 breast 93.4% | MDA-MB-435 melanoma 102% | SW-620 colon 110% | MCF7 breast 70.6% | HCT-116 colon 98% | HCC-2998 colon 104%

CCOC(=O)CN(c1sc(C)c(C)c1C(=O)OCC)S(=O)(=O)c1ccc(C)cc1
inactive: SR leukemia 96.9% | RPMI-8226 leukemia 98.2% | OVCAR-8 ovarian 105% | OVCAR-5 ovarian 107% | SK-OV-3 ovarian 87.1% | IGROV1 ovarian 111% | OVCAR-3 ovarian 109% | HS 578T breast 95.9% | NCI/ADR-RES ovarian 88% | T-47D breast 88.5% | BT-549 breast 102% | MDA-MB-435 melanoma 102% | SW-620 colon 100% | MCF7 breast 100% | HCT-116 colon 95.5% | HCC-2998 colon 100% | KM12 colon 96%

Nc1ccc(-c2cccs2)cc1NC(=O)c1ccc(CCCC(=O)Nc2ccc(C3CC3N)cc2)cc1 (centres undefined)
inactive: OVCAR-8 ovarian 44.9% | OVCAR-5 ovarian 86.2% | OVCAR-4 ovarian 93% | SK-OV-3 ovarian 68% | IGROV1 ovarian 80.9% | OVCAR-3 ovarian 63% | HS 578T breast 75.5% | NCI/ADR-RES ovarian 87.5% | T-47D breast 65.1% | BT-549 breast 96.5% | MDA-MB-435 melanoma 20.6% | SW-620 colon 23.7% | MCF7 breast 18.8% | HCC-2998 colon 99.7%
active: SR leukemia -10.5% | HCT-116 colon 3.29%

COc1cc2c(cc1NC(=O)C(Cl)Cl)-c1ccc(NC(=O)C(Cl)Cl)cc1C2
inactive: SR leukemia 86.4% | OVCAR-5 ovarian 10.2% | SK-OV-3 ovarian 56.3% | IGROV1 ovarian 43.1% | HS 578T breast 13.6% | BT-549 breast 69.3%
active: RPMI-8226 leukemia 1.01% | OVCAR-8 ovarian -22.8% | OVCAR-3 ovarian -44.6% | NCI/ADR-RES ovarian -39.2% | T-47D breast 3.05% | MDA-MB-435 melanoma -57.7% | SW-620 colon -11.6% | MCF7 breast -3.08% | HCT-116 colon -61% | HCC-2998 colon -98.5% | KM12 colon -65.5%

CCOC(=O)/C(=C(\C)N)C1CC(=O)NC1=O (centres undefined)
inactive: SR leukemia 102% | RPMI-8226 leukemia 101% | OVCAR-8 ovarian 99.7% | OVCAR-5 ovarian 102% | SK-OV-3 ovarian 107% | IGROV1 ovarian 118% | OVCAR-3 ovarian 109% | HS 578T breast 97.5% | NCI/ADR-RES ovarian 92.8% | T-47D breast 110% | BT-549 breast 87.3% | MDA-MB-435 melanoma 100% | MCF7 breast 91% | HCT-116 colon 107% | HCC-2998 colon 103% | KM12 colon 121%

Oc1ccc(-c2[nH]c3ccccc3c2-c2nc3ccccc3o2)cc1
inactive: SR leukemia 14.8% | RPMI-8226 leukemia 86.6% | OVCAR-8 ovarian 91.9% | OVCAR-5 ovarian 80.6% | IGROV1 ovarian 52.6% | OVCAR-3 ovarian 74.1% | HS 578T breast 81.4% | NCI/ADR-RES ovarian 32.5% | T-47D breast 40% | BT-549 breast 64.7% | SW-620 colon 40.9% | MCF7 breast 24.1% | HCT-116 colon 23.7% | HCC-2998 colon 58.5% | KM12 colon 21%
active: MDA-MB-435 melanoma 0.478%

Cc1c[nH]c(=O)n(Cc2nnc(CCC(=O)c3nc4ccccc4[nH]3)o2)c1=O
active: SR leukemia 4.57% | OVCAR-3 ovarian -14.8% | MDA-MB-435 melanoma -45.8% | MCF7 breast 9.44% | HCT-116 colon 6.25% | HCC-2998 colon -27.9% | KM12 colon 4.98%
inactive: RPMI-8226 leukemia 17.2% | OVCAR-8 ovarian 21% | OVCAR-5 ovarian 13.8% | IGROV1 ovarian 47.8% | HS 578T breast 10.2% | NCI/ADR-RES ovarian 90.7% | T-47D breast 34.3% | BT-549 breast 18.9% | SW-620 colon 28.9%

Clc1ccc(Cc2ccncc2)cc1
inactive: SR leukemia 97.6% | RPMI-8226 leukemia 109% | OVCAR-8 ovarian 99% | SK-OV-3 ovarian 113% | OVCAR-3 ovarian 110% | HS 578T breast 105% | NCI/ADR-RES ovarian 108% | BT-549 breast 99.9% | MDA-MB-435 melanoma 112% | SW-620 colon 105% | MCF7 breast 97.5% | HCT-116 colon 101% | HCC-2998 colon 95.6% | KM12 colon 102%

Cc1cc(SCc2ccccc2)nc(N)n1
inactive: SR leukemia 106% | RPMI-8226 leukemia 105% | OVCAR-8 ovarian 105% | SK-OV-3 ovarian 108% | OVCAR-3 ovarian 123% | HS 578T breast 111% | NCI/ADR-RES ovarian 105% | BT-549 breast 89.3% | MDA-MB-435 melanoma 99.2% | SW-620 colon 105% | MCF7 breast 93.8% | HCT-116 colon 102% | HCC-2998 colon 108% | KM12 colon 115%

COc1cc2c(cc1NC(=O)C(F)(F)F)-c1ccc(NC(=O)C(F)(F)F)cc1C2
inactive: SR leukemia 107% | RPMI-8226 leukemia 103% | OVCAR-8 ovarian 96.8% | OVCAR-5 ovarian 99% | SK-OV-3 ovarian 54.7% | IGROV1 ovarian 103% | OVCAR-3 ovarian 108% | HS 578T breast 77.8% | NCI/ADR-RES ovarian 93.3% | T-47D breast 83.8% | BT-549 breast 98.7% | MDA-MB-435 melanoma 99.6% | SW-620 colon 98.1% | MCF7 breast 94.2% | HCT-116 colon 97.1% | HCC-2998 colon 105% | KM12 colon 97.3%

CN1CCc2c(sc3nc4n(-c5ccc(Cl)cc5)c(=O)[nH]n4c(=O)c23)C1
inactive: SR leukemia 97.6% | OVCAR-8 ovarian 93% | OVCAR-5 ovarian 115% | OVCAR-4 ovarian 109% | SK-OV-3 ovarian 96.8% | IGROV1 ovarian 91.4% | OVCAR-3 ovarian 106% | HS 578T breast 121% | NCI/ADR-RES ovarian 99% | T-47D breast 87.6% | BT-549 breast 94% | MDA-MB-435 melanoma 103% | SW-620 colon 109% | MCF7 breast 91.7% | HCT-116 colon 89.1% | HCC-2998 colon 102%
